# Test system: Bacillus 1 (Bacillus foraminis)
# Assay: relative growth (AUC of 72 h growth curve relative to DMSO control, dAUC) (ratio); higher = more growth (less inhibition), active = hit call of the paper
# Settings: 20 µM;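 active = growth AUC significantly below the DMSO wells by Dunnett test; inactive = the rest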
# Description: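 Environmental bacterial isolates (Iceland stream sediment and Silwood Park soil) and whole stream-sediment communities were grown in LB from a 1:100 dilution with each pesticide at 20 µM (1% DMSO). A600 was read hourly for 72 h and the area under a spline-fitted growth curve (AUC) was computed. dAUC is the mean AUC of 3 biological replicates divided by the mean AUC of the DMSO controls. Significance was tested by Dunnett's test against the DMSO control.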
row,SMILES,relative growth
1,COCC(C)N(C(=O)CCl)c1c(C)csc1C (stereo not given),0.948 (inactive)
2,CCOCN(C(=O)CCl)c1c(C)cccc1CC,1 (inactive)
3,CC(C)NC(=O)N1CC(=O)N(c2cc(Cl)cc(Cl)c2)C1=O,0.928 (inactive)
4,Cc1cccc2sc3nncn3c12,1.03 (inactive)
5,N#Cc1c(Cl)c(Cl)c(Cl)c(C#N)c1Cl,0.955 (inactive)
6,COP(N)(=O)SC (stereo not given),0.871 (inactive)
7,Cc1cc(C(F)(C(F)(F)F)C(F)(F)F)ccc1NC(=O)c1cccc(I)c1C(=O)NC(C)(C)CS(C)(=O)=O,1.16 (inactive)
8,CS(=O)(=O)NC(=O)c1cc(Oc2ccc(C(F)(F)F)cc2Cl)ccc1[N+](=O)[O-],1.04 (inactive)
9,CCc1cc(C)cc(CC)c1-c1c(OC(=O)C(C)(C)C)n2n(c1=O)CCOCC2,0.912 (inactive)
10,Oc1ccccc1-c1ccccc1,0.868 (inactive)
11,Cc1nnc(-c2ccccc2)c(=O)n1N,0.881 (inactive)
12,CN/C(=N/CC1CCOC1)N[N+](=O)[O-] (stereo not given),1.11 (inactive)
13,CCOC(=O)OC1=C(c2cc(C)ccc2C)C(=O)N[C@]12CC[C@@H](OC)CC2,1.03 (inactive)
14,COc1ccc(-c2ccccc2)cc1NNC(=O)OC(C)C,1.03 (inactive)
15,CC1(C)CON(Cc2ccccc2Cl)C1=O,1.03 (inactive)
16,CC1COC(Cn2cncn2)(c2ccc(Oc3ccc(Cl)cc3)cc2Cl)O1 (stereo not given),1.11 (inactive)
17,CNC(=O)c1cc(Cl)cc(C)c1NC(=O)c1cc(Br)nn1-c1ncccc1Cl,1.01 (inactive)
18,Cc1cc(C)nc(Nc2ccccc2)n1,1.08 (inactive)
19,CC1(C)[C@H](/C=C(\Cl)C(F)(F)F)[C@@H]1C(=O)OC(C#N)c1cccc(Oc2ccccc2)c1 (stereo not given in full),1.05 (inactive)
20,CON(C)C(=O)Nc1ccc(Cl)c(Cl)c1,1.04 (inactive)

row,SMILES,relative growth
1,C[N+]1(C)CCCCC1,1.04 (inactive)
2,CC(C)OC(=O)C(C(=O)OC(C)C)=C1SCCS1,1.05 (inactive)
3,COc1cc(C)c(C(=O)c2c(OC)ccc(Br)c2C)c(OC)c1OC,1.03 (inactive)
4,O=C(Nc1ccccc1-c1ccc(Cl)cc1)c1cccnc1Cl,1.01 (inactive)
5,CCC(C)(C)C(=O)OC1=C(c2ccc(Cl)cc2Cl)C(=O)OC12CCCCC2,0.975 (inactive)
6,CCOc1cc(Oc2ccc(C(F)(F)F)cc2Cl)ccc1[N+](=O)[O-],0.956 (inactive)
7,O=C(O)COc1ccc(Cl)cc1Cl,1.09 (inactive)
8,O=C(Nc1ccc(F)cc1F)c1cccnc1Oc1cccc(C(F)(F)F)c1,1.07 (inactive)
9,CCOCn1c(-c2ccc(Cl)cc2)c(C#N)c(Br)c1C(F)(F)F,1.1 (inactive)
10,O=C1C=C(N(Cc2ccc(Cl)nc2)CC(F)F)CO1,0.945 (inactive)
11,CCCCc1c(C)nc(NCC)nc1OS(=O)(=O)N(C)C,0.907 (inactive)
12,CCOP(=S)(OCC)Oc1cc(C)nc(C(C)C)n1,0.963 (inactive)
13,CO/C=C(/C(=O)OC)c1ccccc1COc1cccc(C(F)(F)F)n1,1.05 (inactive)
14,CC1(C)C(C=C(Cl)Cl)C1C(=O)OC(C#N)c1cccc(Oc2ccccc2)c1 (stereo not given),1.11 (inactive)
15,Fc1ccc(Oc2ccnc3cc(Cl)cc(Cl)c23)cc1,1.04 (inactive)
16,COCC(=O)N(c1c(C)cccc1C)[C@H](C)C(=O)OC,1.06 (inactive)
17,Cc1nc(N(C)C)nc(OC(=O)N(C)C)c1C,0.959 (inactive)
18,CN/C(=N\[N+](=O)[O-])NCc1cnc(Cl)s1,1.03 (inactive)
19,Nc1c(Cl)c(F)nc(OCC(=O)O)c1Cl,1.02 (inactive)
20,Nc1c([N+](=O)[O-])ccc(Oc2ccccc2)c1Cl,1.02 (inactive)

# — the supplement of paper PMC12067926
